We go through 26 compounds from PubChem BioAssay (Tox21).

Assay [1] in a line: A CellTox Green Cytotoxicity Assay to monitor cytotoxicity in HEK293 cells - 8 hour (AID 1224884). Also: nearly all actives have a fitted effect of over 35% in size. An outline of the steps: (§1)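 Homogeneous no-lysis format: HEK293 cell suspension mixed with CellTox Green reagent, seeded, incubated 5 h at 37 C/5% CO2, then dosed by pintool with compound in DMSO.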
The nature of assay [2]: qHTS RealTime-Glo MT Cell Viability Assay in HepG2 cells - 16 hour (AID 1224885). Also: nearly all actives have a fitted effect of over 50% in size. An outline of the steps: (§2)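 Luminescence read-out: viable HepG2 cells reduce a prosubstrate to a NanoLuc substrate, giving a signal proportional to live cell number. Reads taken at 0, 8, 16, 24, 32 and 40 h of compound exposure at 37 C.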
(In general: Quantitative high-throughput screening tests each substance at several concentrations.)

A short description of assay [3]: qHTS RealTime-Glo MT Cell Viability Assay in HEK293 cells - 24 hour (AID 1224886). Also: nearly all actives have a fitted effect of over 50% in size. Also: potency is read from the fitted curve at half-maximal effect. An outline of the steps: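 Nonlytic real-time viability readout: viable cells convert prosubstrate to NanoLuc substrate, giving luminescence proportional to live cell number. HEK293, 600 cells/well, compound added after 5 h, continuous culture at 37 C.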
The nature of assay [4]: qHTS RealTime-Glo MT Cell Viability Assay in HEK293 cells - 8 hour (AID 1224887). Also: nearly all actives have a fitted effect of over 50% in size. Also: potency is read from the fitted curve at half-maximal effect. An outline of the steps:
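Measured as luminescence from the same continuously cultured HEK293 wells at successive time points (0, 8, 16, 24, 32, 40 h) after compound addition. Reagent present from seeding; dosing at 5 h; incubation 37 C.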

Assay [5] is described as follows: A CellTox Green Cytotoxicity Assay to monitor cytotoxicity in HEK293 cells - 16 hour (AID 1224888). Also: nearly all actives have a fitted effect of over 35% in size. The procedure, abridged: as §1
A short description of assay [6]: qHTS RealTime-Glo MT Cell Viability Assay in HepG2 cells - 0 hour (AID 1224889). Also: nearly all actives have a fitted effect of over 50% in size. Also: potency is read from the fitted curve at half-maximal effect. An outline of the steps:
as §2

The nature of assay [7]: A CellTox Green Cytotoxicity Assay to monitor cytotoxicity in HepG2 cells - 8 hour (AID 1224890). Also: nearly all actives have a fitted effect of over 45% in size. Also: potency is read from the fitted curve at half-maximal effect. The procedure, abridged: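 Fluorescent DNA-binding dye, 600 HepG2 cells/well, 5 h preincubation then compound in DMSO; same plates read at 0–40 h, 37 C.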
Assay [8] is described as follows: qHTS assay to identify small molecule antagonists of the estrogen receptor alpha (ER-alpha) signaling pathway using the BG1 cell line in the presence of 0.1 nM 17-beta-estradiol - cell viability counter screen (AID 1259241). Also: nearly all actives have a fitted effect of over 40% in size. The procedure, abridged:
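In this screen, hormone-deprived VM7Luc4E2 cells were seeded at 4,000 per well, dosed with compound and 0.1 nM estradiol final, and incubated 22 hr at 37C and 5% CO2; fluorogenic live-cell protease signal reported viability.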

Assay [9] in a line: qHTS assay to identify small molecule antagonists of the androgen receptor (AR) signaling pathway using the MDA cell line in the presence of 0.5 nM R1881 - cell viability counter screen (AID 1259242). Also: nearly all actives have a fitted effect of over 45% in size. The procedure, abridged:
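Human breast carcinoma MDA-kb2 cells, cultured without CO2, receive compounds alongside 0.5 nM (final) R1881 agonist. After 16 hr at 37C, viability is taken as live-cell protease signal.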

Several values for one entry are separate records, joined by “and”; a condition that tells them apart may be missing. Identical values can stand only once. Records with an inconclusive call do not appear. Some structures have more than one record in an assay (separate samples or runs), and their calls can disagree. Activity calls are given as the source filed them. Calls follow the shape of the dose curve; as a rule, active = well fitted curve in the direction sought with a large enough effect in the repeat runs; inconclusive = weak or mixed curves; inactive = no such curve, though single readings can be large; an effect the other way counts as inactive or inconclusive.

`CCCCCC(N)=O`: the outcome in assay [1], in assay [2], in [5] and in assay [9] was inactive. Also, the Potency entry in assay [3], in assay [4], in [6], in assay [7] and in assay [8] was “inactive” in each case.
As for `O=c1[nH]c(=O)n([C@H]2CCCO2)cc1F`, the outcome in assay [1], in [2], in assay [5] and in assay [9] was inactive. Also, the Potency entry in [3], in [4], in [6], in [7] and in [8] was “inactive” in each case.
For `c1ccc(OCCOc2ccccc2)cc1`, the compound was called inactive in assay [1], in assay [2], in assay [5] and in assay [9]. For the same compound, the Potency result in assay [3], in assay [4], in assay [6], in assay [7] and in assay [8] was “inactive” in each case.
Consider `CN(C)CCOCCN(C)C`, for which the compound was called inactive in [1], in assay [2], in assay [5] and in assay [9]. The Potency result in [3], in [4], in assay [6] and in assay [8] was “inactive” in each case. In [7], the Potency result was “inactive and 49 µM (active)”.
Regarding `CCCCCCCC(=O)OC`, the compound was classed as inactive in assay [1], in assay [2], in assay [5] and in assay [9]. The Potency entry in assay [3], in assay [4], in [6], in assay [7] and in [8] was “inactive” throughout.
Consider `CC(=O)CC(=O)Nc1ccccc1C`, for which the result in assay [1], in assay [2], in assay [5] and in assay [9] was inactive. The Potency result in assay [3], in [4], in assay [6], in assay [7] and in [8] was “inactive” in each case.
For `CCCC(C)=O`, the outcome in assay [1], in [2], in assay [5] and in assay [9] was inactive. The Potency result in assay [3], in assay [4], in assay [6], in [7] and in assay [8] was “inactive” each time.
On to `COCCCOc1ccnc(CS(=O)c2nc3ccccc3[nH]2)c1C` (centres undefined), for which the compound was called inactive in assay [1], in assay [2], in assay [5] and in assay [9]. Also, the Potency is 10.9 µM (active) and inactive in assay [3]; 19.4 µM (active) and inactive in [4]. The Potency result in [6], in assay [7] and in [8] was “inactive” in each case.
As to `CSCCC=O`, the compound was called inactive in assay [1], in [2], in assay [5] and in assay [9]. Further, the Potency entry in [3], in [4], in assay [6], in assay [7] and in assay [8] was “inactive” in each case.
Consider `CCCCOC(=O)COc1ccc(Cl)cc1Cl`, for which the result in assay [1], in [2], in assay [5] and in assay [9] was inactive. Further, the Potency entry in assay [3], in assay [4], in assay [6], in [7] and in assay [8] was “inactive” throughout.
Take `C/C=C1/CC2C=CC1C2` (centres undefined): the compound was classed as inactive in assay [1], in assay [2], in [5] and in assay [9]. Besides, the Potency result in assay [3], in assay [4], in assay [6], in [7] and in assay [8] was “inactive” in each case.
Turning to `Cc1occc(=O)c1O`, the compound was called inactive in assay [1], in [2], in assay [5] and in assay [9]. The Potency entry in [3], in assay [4], in assay [6], in assay [7] and in assay [8] was “inactive” each time.
Consider `O=C(Oc1ccccc1)c1ccccc1`, for which the result in [1], in [2], in assay [5] and in assay [9] was inactive. Moreover, the Potency entry in assay [3], in assay [4], in assay [6], in assay [7] and in [8] was “inactive” throughout.
For the compound `CCN(CC)c1ccc(C(=O)c2ccccc2C(=O)O)c(O)c1`, the compound was classed as inactive in assay [1], in assay [2], in assay [5] and in assay [9]. For the same compound, the Potency result in assay [3], in assay [4], in assay [6], in assay [7] and in [8] was “inactive” each time.
Regarding `CCCCC(CC)CO` (centres undefined), the call in assay [1], in assay [2], in [5] and in assay [9] was inactive. For the same compound, the Potency result in assay [3], in assay [4], in assay [6], in assay [7] and in [8] was “inactive” each time.
`Cc1cnc(C(=O)NCCc2ccc(S(=O)(=O)NC(=O)NC3CCCCC3)cc2)cn1`: the compound was called inactive in [1], in assay [2], in assay [5] and in [9]. The Potency entry in assay [3], in [4], in assay [6], in assay [7] and in [8] was “inactive” throughout.
Turning to `CCCCCOC(C)=O`, the call in [1], in assay [2], in assay [5] and in assay [9] was inactive. The Potency result in assay [3], in [4], in assay [6], in [7] and in assay [8] was “inactive” in each case.
As to `CC1=CCC2CC1C2(C)C` (centres undefined), the compound was classed as inactive in [1], in assay [2], in assay [5] and in assay [9]. The Potency result in assay [3], in assay [4], in assay [6], in assay [7] and in [8] was “inactive” throughout.
Take `ON=C1CCCCC1`: the call in assay [1], in assay [2], in assay [5] and in [9] was inactive. Also, the Potency entry in assay [3], in assay [4], in assay [6], in assay [7] and in assay [8] was “inactive” each time.
Regarding `Cc1cc(C)c(C)cc1C`, the outcome in [1], in assay [2], in [5] and in [9] was inactive. For the same compound, the Potency result in assay [3], in assay [4], in assay [6], in assay [7] and in assay [8] was “inactive” throughout.
For `CCCSc1ccc2nc(NC(=O)OC)[nH]c2c1`, the call in [1], in [2], in assay [5] and in assay [9] was inactive. For the same compound, the Potency entry in assay [3], in assay [4], in assay [6], in assay [7] and in assay [8] was “inactive” in each case.
Turning to `O=[N+]([O-])c1ccc(/C=C/c2ccc([N+](=O)[O-])cc2S(=O)(=O)O)c(S(=O)(=O)O)c1`, the compound was called inactive in assay [1], in [2], in assay [5] and in assay [9]. The Potency result in assay [3], in [4], in assay [6], in assay [7] and in [8] was “inactive” each time.
With `CCCCCCCCCC`, the outcome in [1], in [2], in assay [5] and in [9] was inactive. For the same compound, the Potency entry in assay [3], in assay [4], in [6], in [7] and in [8] was “inactive” in each case.
Consider `CCCCC(CC)COC(=O)C(C#N)=C(c1ccccc1)c1ccccc1` (centres undefined), for which the result in assay [1], in [2], in assay [5] and in [9] was inactive. The Potency entry in assay [3], in [4], in assay [6], in [7] and in [8] was “inactive” in each case.
Turning to `C[C@H]1C[C@H]2[C@@H]3CCC4=CC(=O)C=C[C@]4(C)[C@@]3(F)[C@@H](O)C[C@]2(C)[C@@]1(O)C(=O)CO`, the compound was called inactive in assay [1], in [2], in assay [5] and in assay [9]. The Potency entry in assay [3], in [4], in assay [7] and in assay [8] was “inactive” each time. Also, the Potency in assay [6] is 7.76 µM (active).
In the case of `O=C(O)CCCC[C@@H]1SC[C@@H]2NC(=O)N[C@@H]21`, the result in assay [1], in assay [2], in assay [5] and in assay [9] was inactive. Moreover, the Potency entry in assay [3], in [4], in [6], in [7] and in assay [8] was “inactive” in each case.
